AHR act = human AHR activation | P35869 | AHR-responsive luciferase reporter cells, luminescence | activation, % at 5 µM | 320,000 tested, 2.5% active | AID 2796; in the data active means activation above about 47%;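 further: 0% = vehicle wells and 100% = reference agonist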
Target sequence (P35869 whole entry, looked up): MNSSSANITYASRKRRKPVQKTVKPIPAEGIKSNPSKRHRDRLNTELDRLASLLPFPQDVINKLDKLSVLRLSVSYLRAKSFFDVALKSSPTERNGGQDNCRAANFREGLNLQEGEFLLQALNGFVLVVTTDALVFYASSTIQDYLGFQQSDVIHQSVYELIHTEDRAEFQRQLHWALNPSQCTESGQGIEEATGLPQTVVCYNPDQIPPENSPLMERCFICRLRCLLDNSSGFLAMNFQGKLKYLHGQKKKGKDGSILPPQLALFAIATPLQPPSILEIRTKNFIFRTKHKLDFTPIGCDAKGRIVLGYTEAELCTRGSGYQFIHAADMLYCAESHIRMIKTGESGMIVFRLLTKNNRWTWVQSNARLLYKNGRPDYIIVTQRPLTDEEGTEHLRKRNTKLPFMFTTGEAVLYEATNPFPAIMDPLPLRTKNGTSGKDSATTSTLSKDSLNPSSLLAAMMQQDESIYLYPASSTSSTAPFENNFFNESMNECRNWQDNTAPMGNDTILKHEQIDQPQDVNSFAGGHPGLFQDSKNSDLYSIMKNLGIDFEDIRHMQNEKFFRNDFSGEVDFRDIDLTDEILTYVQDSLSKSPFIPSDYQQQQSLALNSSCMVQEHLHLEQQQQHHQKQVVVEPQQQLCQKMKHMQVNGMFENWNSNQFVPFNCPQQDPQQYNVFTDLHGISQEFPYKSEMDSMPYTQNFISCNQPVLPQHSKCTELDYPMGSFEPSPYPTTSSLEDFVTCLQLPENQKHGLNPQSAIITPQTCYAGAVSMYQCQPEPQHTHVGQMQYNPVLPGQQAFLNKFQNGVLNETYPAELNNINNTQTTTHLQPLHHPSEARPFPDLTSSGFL
hcDAF12 agonist = activators of H. contortus DAF-12 nuclear receptor; activation, % at 6.8 µM; AID 652067; HEK293 hcDAF-12 lit1-tk-luc reporter, luminescence; 0% DMSO, 100% Δ7-dafachronic acid; 370,000 tested, 1.4% active;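 active means activation above the mean of all tested compounds plus 3 SD, cut at about 5.5% in these data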;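 further: 100% = response to 3 µM Δ7-dafachronic acid high control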
hgDAF-12 ag = hgDAF-12 agonism, primary luciferase screen; activation, % at 6.8 µM; AID 687014; HEK293 GAL4-hgDAF12 UAS-luciferase reporter, agonist luminescence; normalized to butyrate control; 370,000 tested, 1.8% active;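 active means activation above a cutoff set at the mean of all screened compounds plus 3 SD, cut at about 10% in these data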;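 further: 0% = DMSO wells and 100% = sodium butyrate wells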
DAX1 inh-1 = NR0B1 (DAX1) inhibition. HEK293 Gal4-DAX1 luciferase reporter, luminescence. inhibition, % at 6.75 µM. 340,000 tested, 0.99% active. AID 504766;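 active means inhibition above the mean over all tested compounds plus 3 SD, cut at about 4.2% in these data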;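 further: 0% = DAX1-transfected cells with DMSO and 100% = empty-vector control cells with DMSO; inhibition shows as a rise in luminescence from relieved DAX1 repression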
ssDAF12 agonist = S. stercoralis DAF-12 activation, primary screen; AID 652126; HEK293 ssDAF-12/GRIP1 lit1-tk-luc reporter, luminescence; % of 3 µM dafachronic acid response; 370,000 tested, 1% active; activation, % at 6.8 µM;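 active means activation above the mean over all tested compounds plus 3 SD, cut at about 0.9% in these data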;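 further: 0% = DMSO-only wells and 100% = 3 µM delta7-dafachronic acid wells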
DAX1 inh-2 = blocks DAX1 repression of SF-1 activated StAR promoter; HEK293T StAR-luciferase reporter, SF-1/DAX-1 repression relief; inhibition, % at 6.8 µM; 370,000 tested, 1.1% active; AID 652010;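 active means inhibition above the mean over all tested compounds plus 3 SD, cut at about 3.6% in these data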;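 further: 0% = DAX-1 cells with DMSO and 100% = cells lacking DAX-1 with DMSO; higher inhibition means more luminescence from relief of DAX-1 repression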
DAX1 inh confirm = confirmation of human DAX1 (NR0B1) inhibitors. shares compounds with DAX1 inh-2. HEK293T StAR-promoter luciferase reporter, SF-1/DAX-1 repression. inhibition, % at 6.8 µM. 2,400 tested, 87% active. AID 652134;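 active means inhibition above the average of every tested compound plus 3 SD, cut at about 3.8% in these data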;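 further: 0% = DAX-1 cells with DMSO and 100% = no DAX-1 control cells with DMSO; active compounds raise luminescence by relieving repression of the StAR reporter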
SF1 mutant ctr = nonselective inhibitor or artifact in SF-1 mutant DAX1 counter-screen | inhibition, % at 6.8 µM | AID 652136 | 2,400 tested, 78% active | HEK293 StAR-luciferase, SF-1 AF2 mutant, luminescence | shares compounds with DAX1 inh-2;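 active means inhibition above the mean of all tested compounds plus 3 SD, cut at about 3% in these data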;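 further: 0% = DAX-1 transfected cells with DMSO and 100% = cells without DAX-1 with DMSO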
LXRb hcDAF ctr = activates human LXR-beta, counter-screen for hcDAF-12 agonists; shares compounds with hcDAF12 agonist; HEK293 Gal4-LXR tk-luc reporter, luminescence, 24 h; normalized: DMSO 0%, positive control 100%; activation, % at 6.8 µM; 3,400 tested, under 10 active; AID 743027;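 active means mean percent activation of the reporter above a cutoff set as the average over tested compounds plus their standard deviation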
hcDAF12 ag = hcDAF-12 agonism, confirmation assay; shares compounds with hcDAF12 agonist; HEK293 hcDAF-12 lit1-tk-luc reporter, luminescence; % of Δ7-dafachronic acid response; activation, % at 6.8 µM; 3,400 tested, 61% active; AID 743032;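 active means mean activation across triplicate tests above the threshold derived from the earlier primary screen, cut at about 5.5% in these data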;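 further: 0% = DMSO only wells and 100% = 3 µM Δ7-dafachronic acid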
hgDAF12 conf = hgDAF-12 agonism, confirmation assay; shares compounds with hgDAF-12 ag; HEK293 GAL4-hgDAF12 luciferase reporter, agonist mode; percent of butyrate response; activation, % at 6.8 µM; 3,300 tested, 80% active;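 active means mean activation over triplicate wells above the hit cutoff derived from the earlier primary screen, cut at about 11% in these data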;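 further: 0% = DMSO low control and 100% = 2 mM sodium butyrate high control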
LXRb DAF12 ctr = LXR-beta agonism as DAF-12 counter-screen; shares compounds with hgDAF-12 ag; HEK293 Gal4-LXR luciferase reporter, 24 h; activation, % at 6.8 µM; 3,300 tested, under 10 active; AID 743051;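 active means mean activation of the triplicate above a set limit carried over from the primary screen, none filed active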
* hit, by the source's call; . = no result given. Hits are enriched below; roughly 5.7% of the tested compounds scored in any of these assays.

SMILES	AHR act	hcDAF12 agonist	hgDAF-12 ag	DAX1 inh-1	ssDAF12 agonist	DAX1 inh-2	DAX1 inh confirm	SF1 mutant ctr	LXRb hcDAF ctr	hcDAF12 ag	hgDAF12 conf	LXRb DAF12 ctr
CC1=CC(c2ccccc2)=Nc2ccc(C)cc2N1	19	13*	19*	0	3.5*	5.9*	15*	8.7*	2	9.6*	19*	1
O=C(CSc1nnnn1Cc1ccccc1)Nc1ccc2c(c1)OCCO2	7	-1	0	1	-1	-1	.	.	.	.	.	.
Cc1ncc(C(=O)Nc2ccccc2)[nH]1	.	4	21*	3	1	4.7*	11*	6.9*	.	.	13*	0
COc1ccc(C(=O)Nc2cccc3nc(C)ccc23)cc1OC	4	-1	-2	1	-1	0	.	.	.	.	.	.
Cc1ccc(-c2nc3ccc(Cl)cn3c2Cc2cccc(F)c2)cc1	.	1	21*	.	0	6.5*	9.7*	4.9*	.	.	11*	0
O=C(/C=C\Nc1ccc2c(c1)OCO2)c1cccs1	31	8.3*	17*	-1	1.0*	9.0*	12*	0	2	11*	12*	1
CCc1ccc(-c2cc(N)n(-c3ccccc3)n2)cc1	.	5	17*	5.5*	1	7.3*	12*	7.2*	.	.	18*	1
Cc1cc(C)cc(-c2nc(-c3ccncc3)no2)c1	3	3	3	1	-1	1	.	.	.	.	.	.
Cc1csc(NC(=O)c2cccnc2)n1	-2	2	3	1	-1	1	.	.	.	.	.	.
c1csc(-c2nnc(-c3ccc(N4CCOCC4)cc3)o2)c1	3	5.8*	15*	-1	1	5.1*	14*	6.2*	.	.	19*	1
N#Cc1ccsc1NC(=O)COC(=O)c1ccc(NC(N)=O)cc1	13	8.0*	17*	1	0	6.0*	9.7*	7.1*	1	5.6*	16*	1
O=c1c2ccccc2[nH]c(=S)n1Cc1ccccc1	0	-3	-1	0	-1	0	.	.	.	.	.	.
CC(=O)NCc1ccc(-c2nc3ccccc3s2)cc1	0	4	15*	1	-1	6.9*	16*	6.7*	.	.	15*	1
CN(C)c1ccc(CNc2nc3ccccc3n2C)cc1	.	5	15*	2	-1	4.8*	8.6*	6.9*	.	.	17*	1
N=C1N(c2ccccc2)C(=S)C(=Nc2ccccc2)N1c1ccccc1	.	9.8*	17*	3	0	8.6*	-5	-3	0	1	7	0
COCC(C)n1c(C)cc(C(=O)COC(=O)c2cccn2C)c1C (stereo not drawn)	0	-2	-7	-2	-3	-2	.	.	.	.	.	.
